Here are results for four molecules from PubChem BioAssay (EPA / NIEHS).

Inconclusive results are not listed. The source made the active and inactive calls. How the source made its calls, unless noted: active means hit-call score of the fitted dose curve at least 0.9, where 1 is the maximum; inactive means score below 0.9.

Read-out in experiment [1]: Phosphatase and tensin (PTEN), PTEN (gene 5728)
Briefly: LTEA_HepaRG_PTEN: Life Technologies and Expression Analysis (LTEA) Assay for Phosphatase and tensin (PTEN) using HepaRG (AID 2283523). The note with it: mRNA level, 48 h; actives raise or lower the signal. The method in brief: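 Read-out: TaqMan qRT-PCR of PTEN transcript, normalized to three housekeeping genes, fitted in both directions against 0.5% DMSO. Differentiated human HepaRG cultures received chemicals for 48 h, eight-point half-log series topping at 100 uM.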

Read-out in experiment [2]: solute carrier (SLC22A1), SLC22A1 (gene 6580)
Briefly: LTEA_HepaRG_SLC22A1: Life Technologies and Expression Analysis (LTEA) Assay for solute carrier (SLC22A1) using HepaRG (AID 2283524).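 On AC50: differentiated human HepaRG liver cells in serum-free induction medium.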 The conditions noted are these: mRNA level, 48 h; actives raise or lower the signal. The method in brief: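 Transcript level of SLC22A1 quantified by qRT-PCR (normalized to three housekeeping genes) after 48 h chemical exposure of HepaRG cells, eight concentrations up to 100 µM, half-log steps, 0.5% DMSO vehicle. Gain or loss relative to DMSO fitted bidirectionally.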

Read-out in experiment [3]: Pyruvate Dehydrogenase Kinase 4 (PDK4), PDK4 (gene 5166)
Kind of experiment: LTEA_HepaRG_PDK4: Life Technologies and Expression Analysis (LTEA) Assay for Pyruvate Dehydrogenase Kinase 4 (PDK4) using HepaRG (AID 2283525). The conditions noted are these: mRNA level, 48 h; actives raise or lower the signal. A digest of the protocol:
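Readout is qRT-PCR of PDK4 transcript, normalized to three housekeeping genes, with bidirectional fitting against 0.5% DMSO vehicle. Differentiated HepaRG cells were treated 48 h in serum-free induction medium, duplicate wells, eight-point half-log series topping at 100 uM.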

Read-out in experiment [4]: NAD(P)H dehydrogenase [quinone] 1 (NQO1), NQO1 (gene 1728)
Briefly: LTEA_HepaRG_NQO1: Life Technologies and Expression Analysis (LTEA) Assay for NAD(P)H dehydrogenase [quinone] 1 (NQO1) using HepaRG (AID 2283526). The note with it: mRNA level, 48 h; actives raise or lower the signal. A digest of the protocol: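 qRT-PCR read-out (Fluidigm TaqMan), normalized to three housekeeping genes, after 48 h chemical exposure of HepaRG cells. Concentrations: eight points, top 100 uM, half-log steps, 0.5% DMSO vehicle. Gain or loss of signal fitted relative to DMSO.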

Read-out in experiment [5]: Nuclear factor erythroid 2-related factor 2 (Homo sapiens) (UniProt Q16236)
Kind of experiment: LTEA_HepaRG_NFE2L2: Life Technologies and Expression Analysis (LTEA) Assay for Nuclear factor erythroid 2-related factor 2 (NFE2L2) Transcription Factor using HepaRG (AID 2283527).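 On outcome: TaqMan qRT-PCR transcript level normalised to ACTB GAPDH and POLR2A housekeeping genes.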 The note with it: mRNA level, 48 h; actives raise or lower the signal. A digest of the protocol:
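NFE2L2 transcript level was read by qRT-PCR (housekeeping ACTB/GAPDH/POLR2A normalisation) after 48 h chemical treatment of HepaRG in serum-free induction medium. Duplicate 8-point half-log curves, top 100 uM, 0.5% DMSO vehicle; up- or down-regulation fitted against vehicle.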

Read-out in experiment [6]: succinate dehydrogenase complex iron sulfur subunit B (SDHB), SDHB (gene 6390)
Kind of experiment: LTEA_HepaRG_SDHB: Life Technologies and Expression Analysis (LTEA) Assay for succinate dehydrogenase complex iron sulfur subunit B (SDHB) using HepaRG (AID 2283528). The note with it: mRNA level, 48 h; actives raise or lower the signal. A digest of the protocol: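 Readout is SDHB transcript level by qRT-PCR, normalised to three housekeeping genes and fitted bidirectionally against 0.5% DMSO vehicle. Human HepaRG cells were treated for 48 h at up to 100 uM.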

Read-out in experiment [7]: Signal transducer and activator of transcription 3 (Homo sapiens) (UniProt P40763)
Kind of experiment: LTEA_HepaRG_STAT3: Life Technologies and Expression Analysis (LTEA) Assay for Signal transducer and activator of transcription (STAT3) using HepaRG (AID 2283529). The conditions noted are these: mRNA level, 48 h; actives raise or lower the signal. The method in brief:
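STAT3 transcript quantified by qRT-PCR against three housekeeping genes (ACTB, GAPDH, POLR2A), fitted both directions relative to DMSO. HepaRG cultures exposed 48 h to eight half-log concentrations, top 100 uM, 0.5% DMSO, serum-free induction medium.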

Read-out in experiment [8]: solute carrier (SLCO1B1), SLCO1B1 (gene 10599)
Briefly: LTEA_HepaRG_SLCO1B1: Life Technologies and Expression Analysis (LTEA) Assay for solute carrier (SLCO1B1) using HepaRG (AID 2283530). The note with it: mRNA level, 48 h; actives raise or lower the signal. A digest of the protocol:
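Human HepaRG cultures treated for 48 h with an eight-concentration half-log series topping at 100 uM; SLCO1B1 measured by qRT-PCR and fitted bidirectionally relative to DMSO.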

Read-out in experiment [9]: sulfotransferase 2A1 (SULT2A1), SULT2A1 (gene 6822)
Kind of experiment: LTEA_HepaRG_SULT2A1: Life Technologies and Expression Analysis (LTEA) Assay for sulfotransferase 2A1 (SULT2A1) using HepaRG (AID 2283531). The conditions noted are these: mRNA level, 48 h; actives raise or lower the signal. The method in brief:
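Gene-expression endpoint in a human liver cell line: SULT2A1 mRNA change after 48 h chemical treatment, curves fitted in both directions relative to 0.5% DMSO vehicle. Concentrations spanned eight half-log steps from 100 uM.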

Read-out in experiment [10]: Transforming Growth Factor (TGFA), TGFA (gene 7039)
Kind of experiment: LTEA_HepaRG_TGFA: Life Technologies and Expression Analysis (LTEA) Assay for Transforming Growth Factor (TGFA) using HepaRG (AID 2283532). The conditions noted are these: mRNA level, 48 h; actives raise or lower the signal. The method in brief: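 TGFA transcript quantified by qRT-PCR (Fluidigm arrays) against three housekeeping genes, after 48 hours chemical treatment of HepaRG cells. Top concentration 100 uM with half-log dilutions, 8 points, duplicates, 0.5% DMSO.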

Read-out in experiment [11]: Transforming Growth Factor (TGFB1), TGFB1 (gene 7040)
Kind of experiment: LTEA_HepaRG_TGFB1: Life Technologies and Expression Analysis (LTEA) Assay for Transforming Growth Factor (TGFB1) Transporter using HepaRG (AID 2283533). The conditions noted are these: mRNA level, 48 h; actives raise or lower the signal. A digest of the protocol: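 Eight-point concentration-response (max 100 uM, half-log) in HepaRG under serum-free induction conditions, 48 h. TGFB1 mRNA by qRT-PCR, housekeeping-normalized.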

Read-out in experiment [12]: TIMP1, TIMP1 (gene 7076)
Kind of experiment: LTEA_HepaRG_TIMP1: Life Technologies and Expression Analysis (LTEA) Assay for TIMP1 using HepaRG (AID 2283534).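 On outcome: TaqMan qRT-PCR signal normalized to ACTB GAPDH and POLR2A housekeeping genes.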 The conditions noted are these: mRNA level, 48 h; actives raise or lower the signal. The method in brief: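 TIMP1 induction or repression in HepaRG cells after 48 h chemical exposure (eight concentrations, highest 100 uM), assessed by normalized qRT-PCR with bidirectional fitting to DMSO controls.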

Read-out in experiment [13]: Tumor necrosis factor receptor 1 (TNFRSF1A), TNFRSF1A (gene 7132)
Kind of experiment: LTEA_HepaRG_TNFRSF1A: Life Technologies and Expression Analysis (LTEA) Assay for Tumor necrosis factor receptor 1 (TNFRSF1A) using HepaRG (AID 2283535). The conditions noted are these: mRNA level, 48 h; actives raise or lower the signal. A digest of the protocol:
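Assay uses 48 h chemical treatment of differentiated HepaRG monolayers, tested in duplicate at eight concentrations from 100 uM downward in 0.5% DMSO. mRNA is normalized to ACTB, GAPDH and POLR2A, with induction or suppression fitted relative to vehicle.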

Read-out in experiment [14]: Cellular tumor antigen p53 (Homo sapiens) (UniProt P04637)
Kind of experiment: LTEA_HepaRG_TP53: Life Technologies and Expression Analysis (LTEA) Assay for Tumor Protein P53 (TP53) using HepaRG (AID 2283537). The conditions noted are these: mRNA level, 48 h; actives raise or lower the signal. The method in brief:
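Read-out is TP53 transcript level by microfluidic qRT-PCR, normalised to three housekeeping genes and fitted bidirectionally against DMSO. Human HepaRG cells received compounds for 48 h, highest concentration 100 uM.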

Read-out in experiment [15]: UDP glucuronosyltransferase (UGT1A1), UGT1A1 (gene 54658)
Briefly: LTEA_HepaRG_UGT1A1: Life Technologies and Expression Analysis (LTEA) Assay for UDP glucuronosyltransferase (UGT1A1) using HepaRG (AID 2283538). The conditions noted are these: mRNA level, 48 h; actives raise or lower the signal. A digest of the protocol:
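HepaRG, 48 h chemical exposure (top 100 uM, half-log 8-pt, 0.5% DMSO vehicle), duplicate wells; qRT-PCR (TaqMan, Fluidigm array) for UGT1A1 mRNA, housekeeping-normalized; bidirectional curve fit vs DMSO baseline.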

Read-out in experiment [16]: UDP glucuronosyltransferase (UGT1A6), UGT1A6 (gene 54578)
Briefly: LTEA_HepaRG_UGT1A6: Life Technologies and Expression Analysis (LTEA) Assay for UDP glucuronosyltransferase (UGT1A6) using HepaRG (AID 2283539). The conditions noted are these: mRNA level, 48 h; actives raise or lower the signal. A digest of the protocol:
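Measures mRNA change in HepaRG hepatic cells exposed 48 h to chemicals (eight-point, maximum 100 uM, 0.5% DMSO vehicle) in serum-free induction medium. Expression normalized to endogenous controls; DMSO served as negative control and baseline.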

The nature of experiment [17]: LTEA_HepaRG_LDH_cytotoxicity: Cytotoxicity Assessment in the Life Technologies and Expression Analysis (LTEA) Assay (AID 2283563; active means hit-call score of the fitted dose curve at least 0.9, where 1 is the maximum;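 on AC50: LDH activity released into spent culture medium as a marker of cell death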). The method in brief:
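Spent-medium LDH after 48 h chemical exposure of HepaRG cells in serum-free induction medium; eight concentrations, half-log dilutions from 100 uM, duplicate wells, fitted upward relative to 0.5% DMSO.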

Experiment [18] can be described thus: ATG_XTT_Cytotoxicity: Cytotoxicity Assessment in the Attagene TRANS-FACTORIAL HepG2 Assay (AID 2283584; active means hit-call score of the fitted dose curve at least 0.9, where 1 is the maximum). The method in brief: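 24 h chemical exposure of reporter-transfected HepG2; XTT signal loss vs DMSO indicates cytotoxicity.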
Read-out in experiment [19]: Thyroid Hormone Responsive (THRSP), THRSP (gene 7069)
Kind of experiment: LTEA_HepaRG_THRSP: Life Technologies and Expression Analysis (LTEA) Assay for Thyroid Hormone Responsive (THRSP) using HepaRG (AID 2283536). The conditions noted are these: mRNA level, 48 h; actives raise or lower the signal. A digest of the protocol: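 THRSP transcript quantified by Fluidigm qRT-PCR against three housekeeping genes after 48 h chemical exposure of HepaRG cells in serum-free induction medium; eight-point half-log series, top 100 uM, 0.5% DMSO vehicle, duplicate wells.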

Chain of Cellular tumor antigen p53 (Homo sapiens) (P04637 whole entry, looked up): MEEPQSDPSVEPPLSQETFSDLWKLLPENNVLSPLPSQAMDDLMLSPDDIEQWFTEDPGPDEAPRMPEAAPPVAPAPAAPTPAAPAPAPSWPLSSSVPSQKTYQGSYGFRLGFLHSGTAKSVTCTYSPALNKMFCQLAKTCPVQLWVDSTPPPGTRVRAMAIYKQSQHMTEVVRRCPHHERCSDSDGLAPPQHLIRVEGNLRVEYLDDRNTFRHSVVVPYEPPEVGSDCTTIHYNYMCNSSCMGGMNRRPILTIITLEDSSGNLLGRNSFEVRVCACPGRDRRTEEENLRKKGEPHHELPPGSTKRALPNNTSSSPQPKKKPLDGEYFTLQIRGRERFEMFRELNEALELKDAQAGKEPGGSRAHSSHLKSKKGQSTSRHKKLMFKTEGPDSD
Chain of Nuclear factor erythroid 2-related factor 2 (Homo sapiens) (Q16236 whole entry, looked up): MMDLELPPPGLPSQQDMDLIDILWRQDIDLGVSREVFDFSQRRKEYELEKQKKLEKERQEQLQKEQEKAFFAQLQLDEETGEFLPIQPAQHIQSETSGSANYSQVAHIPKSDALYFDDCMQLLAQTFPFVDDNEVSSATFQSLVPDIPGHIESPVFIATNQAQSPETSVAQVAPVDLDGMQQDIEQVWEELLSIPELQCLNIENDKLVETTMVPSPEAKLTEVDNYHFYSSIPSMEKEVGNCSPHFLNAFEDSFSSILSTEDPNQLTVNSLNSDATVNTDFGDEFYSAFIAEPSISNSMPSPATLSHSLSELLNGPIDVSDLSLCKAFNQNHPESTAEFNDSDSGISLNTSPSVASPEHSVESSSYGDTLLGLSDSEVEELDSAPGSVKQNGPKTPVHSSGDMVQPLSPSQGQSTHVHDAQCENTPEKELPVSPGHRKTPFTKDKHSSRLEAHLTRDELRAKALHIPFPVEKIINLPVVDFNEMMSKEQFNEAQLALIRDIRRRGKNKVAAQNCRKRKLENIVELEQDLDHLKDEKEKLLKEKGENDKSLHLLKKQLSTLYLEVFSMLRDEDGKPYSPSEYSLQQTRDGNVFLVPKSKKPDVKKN
Chain of Signal transducer and activator of transcription 3 (Homo sapiens) (P40763 whole entry, looked up): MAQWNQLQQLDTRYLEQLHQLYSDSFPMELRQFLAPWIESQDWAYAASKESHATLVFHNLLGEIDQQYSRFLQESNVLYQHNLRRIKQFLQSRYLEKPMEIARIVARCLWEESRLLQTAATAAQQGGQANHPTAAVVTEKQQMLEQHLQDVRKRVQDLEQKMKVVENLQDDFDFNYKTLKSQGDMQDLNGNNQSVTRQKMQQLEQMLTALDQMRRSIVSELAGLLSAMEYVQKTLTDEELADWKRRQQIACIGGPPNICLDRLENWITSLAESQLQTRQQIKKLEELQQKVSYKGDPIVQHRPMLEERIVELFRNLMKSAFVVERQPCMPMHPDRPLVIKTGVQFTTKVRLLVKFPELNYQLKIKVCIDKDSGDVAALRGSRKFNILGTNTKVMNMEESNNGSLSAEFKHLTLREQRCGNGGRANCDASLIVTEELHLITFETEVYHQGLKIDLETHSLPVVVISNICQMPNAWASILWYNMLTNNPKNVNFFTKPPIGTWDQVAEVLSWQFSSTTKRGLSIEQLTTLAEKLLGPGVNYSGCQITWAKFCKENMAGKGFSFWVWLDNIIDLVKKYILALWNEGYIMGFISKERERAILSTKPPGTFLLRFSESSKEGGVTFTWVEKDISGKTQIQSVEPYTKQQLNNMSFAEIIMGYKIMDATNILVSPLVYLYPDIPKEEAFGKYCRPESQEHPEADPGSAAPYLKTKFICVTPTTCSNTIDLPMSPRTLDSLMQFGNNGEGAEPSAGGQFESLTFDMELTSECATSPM

One may read the AC50 as the concentration at which the activity in the assay is half-maximal. In the case of `O=C(OC[C@H]1O[C@@H](OC(=O)c2cc(O)c(O)c(OC(=O)c3cc(O)c(O)c(O)c3)c2)[C@H](OC(=O)c2cc(O)c(O)c(OC(=O)c3cc(O)c(O)c(O)c3)c2)[C@@H](OC(=O)c2cc(O)c(O)c(OC(=O)c3cc(O)c(O)c(O)c3)c2)[C@@H]1OC(=O)c1cc(O)c(O)c(OC(=O)c2cc(O)c(O)c(O)c2)c1)c1cc(O)c(O)c(OC(=O)c2cc(O)c(O)c(O)c2)c1`, the outcome in [1], in experiment [6], in experiment [7], in experiment [13], in [17] and in experiment [18] was inactive. The AC50 is 15.2 µM (active) in experiment [2]; 24.5 µM (active) in [3]; 5.1 µM (active) in experiment [4]; 15.2 µM (active) in [5]; 9.07 µM (active) in experiment [8]; 9.46 µM (active) in [9]. Moreover, the AC50 in experiment [10] was 6.41 µM (active); in experiment [11], 2.96 µM (active); in experiment [12], 15.2 µM (active); in [14] it was 4.95 µM (active); in experiment [15], 4.66 µM (active); in experiment [16], 5.4 µM (active).

Regarding `CCc1cc(SCc2sc(-c3ccc(C(F)(F)F)cc3)nc2CN2CCN(c3ccc(OC)cc3)CC2)ccc1OCC(=O)O`, the AC50 in experiment [1] was 24.6 µM (active); in [2] it was 8.47 µM (active); in experiment [3], 92.2 µM (active); in experiment [4], 8.39 µM (active); in experiment [5], 91.8 µM (active); in experiment [6] it was 93.7 µM (active). Besides, the AC50 is 93.3 µM (active) in [7]; 7.63 µM (active) in experiment [8]; 5.72 µM (active) in experiment [9]; 6.99 µM (active) in experiment [10]; 28.9 µM (active) in [11]; 94 µM (active) in experiment [12]. For the same molecule, the concentration at half-maximal activity (AC50) was 5 µM (active) in experiment [13]; 7.74 µM (active) in experiment [14]; 7.28 µM (active) in experiment [15]; 7.77 µM (active) in experiment [16]; 16.2 µM (active) in experiment [17]. In addition, the call in experiment [19] was inactive.

For the molecule `COC(=O)c1ccccc1O`, the molecule was called inactive in [1], in experiment [2], in experiment [3], in [4], in experiment [5] and in experiment [6]. The molecule was called inactive in experiment [7], in experiment [8], in experiment [9], in experiment [10], in experiment [11] and in experiment [12]. The call in experiment [13], in [19], in [14], in [15], in experiment [16] and in experiment [17] was inactive. Besides, the result in [18] was inactive.

Regarding `COc1cccc(-c2ccc(/C=C\CN3CCCCCC3)cc2Cl)c1`, the molecule was called inactive in experiment [1], in experiment [4], in [6], in experiment [7], in experiment [12] and in experiment [13]. Besides, the call in experiment [19] and in experiment [14] was inactive. Moreover, the AC50 was 74.4 µM (active) in experiment [2]; 74.1 µM (active) in experiment [3]; 65.7 µM (active) in experiment [5]; 74.6 µM (active) in [8]; 83.2 µM (active) in [9]; 74.4 µM (active) in [10]. Further, the AC50 in experiment [11] was 87.3 µM (active); in experiment [15] it was 83.4 µM (active); in experiment [16] it was 80.4 µM (active); in experiment [17] it was 68.8 µM (active).
